Source: PubChem BioAssay
The source made the active and inactive calls. Unless noted, how the calls were made is not given here.

Tests used:
[1] = tested on: Wnt5a (protein binding on small-molecule microarray); assay: small molecules binding Wnt5a protein – biophysical, small-molecule microarray, 635/667 nm fluorescence, primary screen (AID 1142); settings: 635 nm fluorescence, higher = more signal;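 further: fluorescence read at 667 nm with signal to noise per printed feature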
[2] = ATP-based viability of Huh7 replicon cells – cell-based, CellTiter-Glo luminescence, basal, 48 h, cytotoxicity control for HCV replication inhibitor project, primary screen (AID 1143); settings: higher = more signal, called active from +8 up or from −8 down;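 further: Huh7 hepatoma cells carrying a hepatitis C replication reporter with no stimulus; test concentration not given here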
[3] = Pseudomonas biofilm growth suppression – PAO1 strain, BacTiter-Glo luminescence, LB-PBS, primary screen (AID 1144); settings: P. aeruginosa PAO1 biofilm, 12 h, higher = more signal
[4] = basal CRE-LacZ reporter activity in PC12 – cell-based, unstimulated, primary screen (AID 1145); settings: no forskolin, luminescence, 4.5 h, higher = more signal, called active from +8 up or from −8 down
[5] = forskolin-driven CRE-LacZ activity in PC12 – cell-based, CRE-LacZ reporter, forskolin-stimulated, primary screen (AID 1146); settings: luminescence, 4.5 h, higher = more signal, called active from +8 up or from −8 down;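 further: PC12 cells with 6xCRE LacZ reporter stimulated by forskolin 10 µM; beta-galactosidase reporter signal reflecting CREB driven transcription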
[6] = molecular target: Streptavidin (Streptomyces avidinii) (UniProt P22629); assay: compounds binding control protein streptavidin – biophysical, small-molecule microarray, 635/667 nm fluorescence, artefact control for SMM compound annotation, primary screen (AID 1147); settings: higher = more signal;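 further: signal reflects streptavidin binding to arrayed compounds as a control protein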
[7] = probe aInhba binding on compound microarray – biochemical, small-molecule microarray, 635/667 nm fluorescence, primary screen (AID 1148); settings: higher = more signal;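 further: score merges 667nm spot fluorescence with signal-to-noise for antibody binding to printed compounds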
Torsin-1A (Homo sapiens) [8] = molecular target: Torsin-1A (Homo sapiens) (UniProt O14656); assay: TOR1A wild-type binding on microarray – cell lysate, small-molecule microarray, lysate, 635/667 nm, primary screen (AID 1149); settings: COS7 hTOR1A-WT lysate, 635 nm fluorescence, higher = more signal
Torsin-1A (Homo sapiens) [9] = molecular target: Torsin-1A (Homo sapiens) (UniProt O14656); assay: torsin A mutant lysate binding on microarrays – cell lysate, small-molecule microarray, COS7 lysate, 635/667 nm fluorescence, primary screen (AID 1150); settings: COS7 hTOR1A mutant lysate, 635 nm fluorescence, higher = more signal;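 further: score pools 667 nm emission and signal to noise measuring lysate protein binding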
[10] = tested on: Sonic hedgehog protein (Shh); assay: Sonic hedgehog microarray binding compounds – biochemical, small-molecule microarray, 635/667 nm fluorescence, primary screen (AID 1151); settings: 635 nm fluorescence, higher = more signal;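 further: Shh protein binding to compounds spotted on small-molecule microarray slides; score combines spot fluorescence intensity with signal-to-noise across triplicate slides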
[11] = optical density shifts of acrAB sulA E. coli – strain DRC41, OD650, 48 h, E. coli filamentation inducer project, primary screen (AID 1152); settings: higher = more signal, called active from +8 up or from −8 down;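 further: E. coli MC1000 strain DRC41 lacking acrAB efflux pump and sulA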
[12] = probe aLefty1 binding on compound microarray – biochemical, small-molecule microarray, 635/667 nm fluorescence, primary screen (AID 1153); settings: higher = more signal;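 further: score merges spot fluorescence with signal-to-noise ratio from the scanned slide images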
[13] = plasmodial surface anion channel blockers, osmotic lysis – cell-based, P. falciparum Indochina, OD700, 1 h, primary screen (AID 1154); settings: P. falciparum Indochina infected RBC osmotic lysis, higher = more signal, called active from +8 up or from −8 down
[14] = plasmodial surface anion channel blockers, osmotic lysis – cell-based, P. falciparum Indochina, OD700, 2 h, primary screen (AID 1155);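 further: lysis reports solute entry through the parasite surface anion channel PSAC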; settings: P. falciparum Indochina infected erythrocytes, higher = more signal, called active from +8 up or from −8 down
[15] = changes in parasitized red cell lysis, either direction – P. falciparum Indochina, OD700, 3 h, PSAC antagonist project, primary screen (AID 1156); settings: P. falciparum-infected erythrocytes, osmotic lysis, higher = more signal, called active from +8 up or from −8 down
[16] = plasmodial surface anion channel blockers, osmotic lysis – cell-based, P. falciparum Indochina, OD700, 18 h, primary screen (AID 1157); settings: P. falciparum Indochina infected erythrocytes, osmotic lysis OD700, 18 h; higher = more signal, called active from +8 up or from −8 down
[17] = S6 kinase pathway phospho-S6 level changes – cell-based, A549, cytoblot, luminescence, serum-stimulated, primary screen (AID 1158); settings: 5 h, higher = more signal;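 further: serum-stimulated A549 lung adenocarcinoma cells; signal is phosphorylated S6 detected by cytoblot immunostaining with HRP secondary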
[18] = molecular target: NADPH oxidase 2 (Homo sapiens) (UniProt P04839); assay: compounds shifting NOX2 Amplex Red fluorescence – cell-based, HEK293-NOX2, PMA-stimulated, NOX inhibitor project, primary screen (AID 1159); settings: 45 min, higher = more signal, called active from +8 up or from −8 down; further: test concentration not given here
[19] = molecular target: NADPH oxidase 4 (Homo sapiens) (UniProt Q9NPH5); assay: compounds shifting NOX4 Amplex Red fluorescence – cell-based, HEK293-NOX4, tetracycline-induced, NOX inhibitor project, primary screen (AID 1160); settings: HEK293-NOX4, Amplex Red H2O2 fluorescence, 45 min; higher = more signal, called active from +8 up or from −8 down
[20] = molecular target: NADPH oxidase 5 (Homo sapiens) (UniProt Q96PH1); assay: compounds shifting NOX5 Amplex Red fluorescence – cell-based, HEK293-NOX5, NOX inhibitor project, primary screen (AID 1161); settings: HEK293-NOX5, ionomycin, 45 min, higher = more signal
Sequence of NADPH oxidase 5 (Homo sapiens) (Q96PH1 whole entry, looked up): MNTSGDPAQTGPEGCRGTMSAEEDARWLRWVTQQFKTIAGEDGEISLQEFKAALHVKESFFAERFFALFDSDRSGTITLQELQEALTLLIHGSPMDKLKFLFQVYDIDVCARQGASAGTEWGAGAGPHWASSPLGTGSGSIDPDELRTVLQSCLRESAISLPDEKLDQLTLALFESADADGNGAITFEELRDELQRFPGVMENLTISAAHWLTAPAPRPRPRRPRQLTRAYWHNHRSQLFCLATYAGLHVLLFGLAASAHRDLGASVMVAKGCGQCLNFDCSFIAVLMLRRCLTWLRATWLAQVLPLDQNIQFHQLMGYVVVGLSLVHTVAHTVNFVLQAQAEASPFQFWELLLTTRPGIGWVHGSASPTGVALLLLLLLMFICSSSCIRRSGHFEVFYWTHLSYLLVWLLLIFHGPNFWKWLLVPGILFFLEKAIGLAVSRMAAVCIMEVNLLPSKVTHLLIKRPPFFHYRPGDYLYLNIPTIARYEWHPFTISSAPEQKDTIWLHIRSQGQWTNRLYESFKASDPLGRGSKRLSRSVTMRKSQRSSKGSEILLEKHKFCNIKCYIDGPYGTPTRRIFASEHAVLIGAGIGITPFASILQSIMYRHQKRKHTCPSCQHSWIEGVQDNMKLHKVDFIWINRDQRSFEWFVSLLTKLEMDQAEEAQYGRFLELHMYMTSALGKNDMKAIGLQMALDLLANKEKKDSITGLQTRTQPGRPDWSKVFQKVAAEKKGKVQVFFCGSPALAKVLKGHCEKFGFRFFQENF

Sequence of Streptavidin (Streptomyces avidinii) (P22629 whole entry, looked up): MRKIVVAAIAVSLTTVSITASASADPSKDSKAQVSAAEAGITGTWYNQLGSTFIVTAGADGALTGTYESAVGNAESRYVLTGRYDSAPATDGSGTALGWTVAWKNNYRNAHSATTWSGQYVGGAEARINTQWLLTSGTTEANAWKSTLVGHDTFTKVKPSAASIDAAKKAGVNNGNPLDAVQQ
Sequence of Torsin-1A (Homo sapiens) (O14656 whole entry, looked up): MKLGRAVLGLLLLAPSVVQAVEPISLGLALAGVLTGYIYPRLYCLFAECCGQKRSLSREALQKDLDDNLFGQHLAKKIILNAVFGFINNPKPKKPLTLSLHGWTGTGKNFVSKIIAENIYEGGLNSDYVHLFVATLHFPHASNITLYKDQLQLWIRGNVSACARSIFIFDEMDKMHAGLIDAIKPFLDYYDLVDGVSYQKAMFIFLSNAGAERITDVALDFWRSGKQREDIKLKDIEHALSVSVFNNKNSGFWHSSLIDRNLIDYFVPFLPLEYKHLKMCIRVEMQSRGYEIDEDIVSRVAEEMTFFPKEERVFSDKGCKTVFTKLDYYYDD
Sequence of NADPH oxidase 2 (Homo sapiens) (P04839 whole entry, looked up): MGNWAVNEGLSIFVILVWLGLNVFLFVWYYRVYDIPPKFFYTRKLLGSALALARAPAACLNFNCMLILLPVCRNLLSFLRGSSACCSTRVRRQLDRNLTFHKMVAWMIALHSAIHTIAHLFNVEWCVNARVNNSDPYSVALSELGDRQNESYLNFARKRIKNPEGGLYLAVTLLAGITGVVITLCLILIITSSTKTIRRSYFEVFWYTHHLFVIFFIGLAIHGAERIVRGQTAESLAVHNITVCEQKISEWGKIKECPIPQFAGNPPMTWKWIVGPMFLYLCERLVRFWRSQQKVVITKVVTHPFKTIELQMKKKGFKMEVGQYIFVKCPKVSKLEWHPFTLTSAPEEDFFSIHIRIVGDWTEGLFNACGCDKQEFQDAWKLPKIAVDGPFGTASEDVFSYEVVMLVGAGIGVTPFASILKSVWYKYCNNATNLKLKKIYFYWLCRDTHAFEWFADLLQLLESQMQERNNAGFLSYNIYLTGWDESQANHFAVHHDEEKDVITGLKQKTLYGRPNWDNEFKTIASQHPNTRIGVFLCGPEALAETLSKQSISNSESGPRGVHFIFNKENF
Sequence of NADPH oxidase 4 (Homo sapiens) (Q9NPH5 whole entry, looked up): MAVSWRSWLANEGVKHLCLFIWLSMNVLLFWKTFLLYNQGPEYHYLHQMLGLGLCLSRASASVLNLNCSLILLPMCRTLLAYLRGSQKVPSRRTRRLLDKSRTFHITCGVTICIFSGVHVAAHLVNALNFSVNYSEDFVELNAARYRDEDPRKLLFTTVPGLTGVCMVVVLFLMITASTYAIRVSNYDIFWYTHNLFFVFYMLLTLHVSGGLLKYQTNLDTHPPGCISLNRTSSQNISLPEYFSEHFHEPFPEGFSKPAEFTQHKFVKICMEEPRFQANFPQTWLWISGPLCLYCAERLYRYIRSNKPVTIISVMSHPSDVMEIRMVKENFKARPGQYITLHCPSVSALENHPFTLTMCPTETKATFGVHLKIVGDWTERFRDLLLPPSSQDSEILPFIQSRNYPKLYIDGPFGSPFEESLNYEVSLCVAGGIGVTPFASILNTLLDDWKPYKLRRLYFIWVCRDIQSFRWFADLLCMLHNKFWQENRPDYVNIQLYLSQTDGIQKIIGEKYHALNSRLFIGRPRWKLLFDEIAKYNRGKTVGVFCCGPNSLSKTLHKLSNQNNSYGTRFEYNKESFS

Row | SMILES | composite z-score [1] | z-score [2] | z-score [3] | z-score [4] | z-score [5] | composite z-score [6] | composite z-score [7] | composite z-score (Torsin-1A (Homo sapiens) [8]) | composite z-score (Torsin-1A (Homo sapiens) [9]) | composite z-score [10] | z-score [11] | composite z-score [12] | z-score [13] | z-score [14] | z-score [15] | z-score [16] | z-score [17] | z-score [18] | z-score [19] | z-score [20]
1 | CCOC(=O)[C@H]1C/C=C/C[C@H](C(=O)OCC)C(=O)O[C@H]2[C@@H](OC)O[C@H](CO)[C@@H](OC(=O)Nc3ccc(OC)cc3)[C@@H]2OC1=O | 0.314 | -3.41 (inactive) | 0.29 (inactive) | 0.484 (inactive) | 0.106 (inactive) | 0.355 | 0.134 | 0.494 | 1.64 | 0.733 | 1.04 (inactive) | 0.104 | 0.736 (inactive) | -0.0928 (inactive) | -0.0986 (inactive) | 0.385 (inactive) | -0.0056 | -2.43 (inactive) | -1.29 (inactive) | -1.99
2 | Cc1ccc(S[C@]2(C(=O)O)CC(=O)N(Cc3ccccc3Cl)[C@@H]2c2ccc(CO)cc2)cc1 | 0.0044 | -1.55 (inactive) | 0.596 (inactive) | 0.441 (inactive) | 1.27 (inactive) | -0.868 | -0.0791 | -0.951 | 0.822 | -0.259 | 0.33 (inactive) | -0.112 | 2.67 (inactive) | -0.185 (inactive) | 0.825 (inactive) | 0.55 (inactive) | 0.227 | 0.646 (inactive) | -1.5 (inactive) | 0.432
3 | CC=CC(O)C1C=CC2C(=O)N(c3ccccc3)C(=O)C2N1Nc1ccc([N+](=O)[O-])cc1 (stereo not given) | -0.0454 | 0.612 (inactive) | 0.698 (inactive) | -0.415 (inactive) | 0.0268 (inactive) | 0.395 | -0.162 | 0.463 | -0.213 | 0.224 | -1 (inactive) | 0.0378 | 8.61 (active) | 1.61 (inactive) | 0.457 (inactive) | 0.876 (inactive) | -0.701 | -0.095 (inactive) | -1.91 (inactive) | -0.909
4 | CO[C@H]1O[C@H](CO)[C@@H](OC(=O)Nc2ccc(Oc3ccccc3)cc2)[C@H](OC(=O)Nc2ccccc2-c2ccccc2)[C@@H]1OC(=O)Nc1ccccc1-c1ccccc1 | 0.58 | -4.64 (inactive) | -0.935 (inactive) | -0.198 (inactive) | -0.355 (inactive) | 0.819 | 0.588 | -0.21 | 0.408 | 0.74 | 0.963 (inactive) | 0.361 | 0.484 (inactive) | 1.04 (inactive) | 0.228 (inactive) | 0.766 (inactive) | 0.322 | 2.06 (inactive) | 0.707 (inactive) | 0.356
5 | COc1cc(CO)cc(I)c1O[C@H]1C=C(C(=O)NCCO)C[C@@H](N(Cc2ccc(F)cc2)C(=O)C2CCCO2)[C@@H]1O (stereo not given in full) | -0.212 | -0.457 (inactive) | -0.583 (inactive) | 0.949 (inactive) | -1.24 (inactive) | -0.274 | -0.227 | -0.0326 | -0.0306 | 0.399 | 3.54 (inactive) | -0.147 | 1.92 (inactive) | 0.581 (inactive) | 1.03 (inactive) | 0.23 (inactive) | -0.0981 | 0.0499 (inactive) | 0.93 (inactive) | 0.73
6 | COC(=O)[C@@]1(Cc2ccccc2)[C@H]2c3cc(C(=O)N4CCCC4)n(Cc4cc(F)cc5c4OCOC5)c3C[C@H]2CN1C(=O)c1ccccc1 | 0.503 | 0.147 (inactive) | -0.511 (inactive) | -0.185 (inactive) | 0.444 (inactive) | 0.503 | 0.0982 | -0.0566 | 1.26 | -0.457 | -1.14 (inactive) | 0.0752 | 2.98 (inactive) | 0.589 (inactive) | 0.804 (inactive) | 0.715 (inactive) | -0.163 | 0.768 (inactive) | 0.0378 (inactive) | -0.652
7 | NC(N)=NCc1cn(CCc2c[nH]c3ccccc23)nn1 | 0.131 | -0.343 (inactive) | 0.845 (inactive) | -0.0989 (inactive) | 0.0771 (inactive) | 0.294 | 0.0275 | 0.607 | 0.734 | 1.54 | -0.75 (inactive) | -0.151 | 0.488 (inactive) | 0.078 (inactive) | 0.0119 (inactive) | 0.114 (inactive) | -0.583 | -0.00385 (inactive) | 0.0455 (inactive) | -3.95
8 | CC(C)CNC(=O)[C@@]1(c2ccc([N+](=O)[O-])cc2)CC(=O)N(C2CCCCC2)[C@@H]1c1ccc(CO)cc1I | -0.067 | -4.13 (inactive) | 0.363 (inactive) | 0.324 (inactive) | 1.65 (inactive) | -0.018 | 0.0633 | -0.149 | 0.0482 | 0.425 | -0.826 (inactive) | 0.213 | 10.8 (active) | 2.15 (inactive) | 3.67 (inactive) | 0.794 (inactive) | -0.183 | 0.685 (inactive) | 0.486 (inactive) | 1.74
